# The full list was thinned out, with the strongest signals kept by preference.
# B1: Flo5 (Saccharomyces cerevisiae), P38894 (protein)
# chain: MGSSHHHHHHSSGLVPRGSHMSGATEACLPAGQRKSGMNINFYQYSLKDSSTYSNAAYMAYGYASKTKLGSVGGQTDISIDYNIPCVSSSGTFPCPQEDSYGNWGCKGMGACSNSQGIAYWSTDLFGFYTTPTNVTLEMTGYFLPPQTGSYTFSFATVDDSAILSVGGSIAFECCAQEQPPITSTNFTINGIKPWDGSLPDNITGTVYMYAGYYYPLKVVYSNAVSWGTLPISVELPDGTTVSDNFEGYVYSFDDDLSQSNCTIPDPSIH
# Legend:
# Assay in all cases: glycan array binding signal (z-score within array); higher = stronger binding
# Conditions in all cases: glycan notation: IUPAC condensed, linker removed
# [1] = biological target: Fuc(a1-2)Gal(b1-3)GalNAc(b1-3)Gal
# In short: (§1)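 The Consortium for Functional Glycomics database supplied 3228 glycan arrays, of which those lacking an available protein sequence were dropped. The binding signal, a within-array Z-score, was averaged across arrays of the same protein sequence and across linkers. Negative scores can be read as non-binding.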
# Fuc(a1-2)Gal(b1-4)Glc = biological target: Fuc(a1-2)Gal(b1-4)Glc
# In short: as §1
# [2] = biological target: Fuc(a1-2)Gal(b1-4)GlcNAc(b1-3)Gal(b1-4)GlcNAc(b1-3)Gal(b1-4)GlcNAc
# In short: as §1
# [3] = biological target: Fuc(a1-2)Gal(b1-4)[Fuc(a1-3)]GlcNAc(b1-3)Gal(b1-4)[Fuc(a1-3)]GlcNAc
# In short: as §1
# [4] = biological target: Fuc(a1-2)[Gal(a1-4)]Gal(b1-4)GlcNAc
# In short: as §1
# [5] = biological target: Fuc(a1-2)[GalNAc(a1-4)]Gal(b1-4)GlcNAc
# In short: as §1
# [6] = biological target: Fuc(a1-3)[Gal(b1-4)]Glc6S
# In short: as §1
# [7] = biological target: Fuc(a1-3)[Gal(b1-4)]GlcNAc(b1-2)Man(a1-6)[Gal(b1-4)GlcNAc(b1-2)Man(a1-3)]Man(b1-4)GlcNAc(b1-4)GlcNAc
# In short: as §1
# [8] = biological target: Fuc(a1-3)[Gal(b1-4)]GlcNAc(b1-4)Gal(b1-4)[Fuc(a1-3)]GlcNAc(b1-4)Gal(b1-4)[Fuc(a1-3)]GlcNAc
# In short: as §1
# [9] = biological target: Fuc(a1-3)[Neu5Ac(a2-3)]Gal(b1-4)GlcNAc(b1-3)GalNAc
# In short: as §1
# [10] = biological target: Gal(b1-3)[Fuc(a1-4)]GlcNAc
# In short: as §1
# [11] = biological target: Gal(b1-3)[Neu5Ac(b2-6)]GalNAc
# In short: as §1
# [12] = biological target: Gal(b1-4)GalNAc(a1-3)[Fuc(a1-2)]Gal(b1-4)GlcNAc
# In short: as §1
# Gal3S(b1-3)GalNAc = biological target: Gal3S(b1-3)GalNAc
# In short: as §1
# Gal3S(b1-4)Glc6S = biological target: Gal3S(b1-4)Glc6S
# In short: as §1
# Gal6S(b1-4)Glc = biological target: Gal6S(b1-4)Glc
# In short: as §1
# Glc(b1-6)Glc = biological target: Glc(b1-6)Glc
# In short: as §1
# [13] = biological target: GlcNAc(b1-3)Gal(b1-4)GlcNAc(b1-3)Gal(b1-4)GlcNAc
# In short: as §1
# [14] = biological target: GlcNAc(b1-3)[GlcNAc(b1-6)]Gal(b1-4)GlcNAc
# In short: as §1
# [15] = biological target: GlcNAc(b1-4)[GlcNAc(b1-6)]GalNAc
# In short: as §1
# [16] = biological target: Man(a1-2)Man(a1-2)Man(a1-3)Man
# In short: as §1
# [17] = biological target: Man(a1-3)[Man(a1-6)]Man(a1-6)[Man(a1-3)]Man
# In short: as §1
# [18] = biological target: Neu5Ac(a2-3)Gal(b1-4)GlcNAc(b1-6)[Gal(b1-3)]GalNAc
# In short: as §1
# Neu5Ac(a2-8)Neu5Ac = biological target: Neu5Ac(a2-8)Neu5Ac
# In short: as §1
# [19] = biological target: Neu5Ac(a2-8)Neu5Ac(a2-3)[GalNAc(b1-4)]Gal(b1-4)Glc
# In short: as §1
# [20] = biological target: Neu5Ac(a2-8)Neu5Ac(a2-8)Neu5Ac(a2-8)Neu5Ac(a2-3)[GalNAc(b1-4)]Gal(b1-4)Glc
# In short: as §1
# [21] = biological target: Neu5Ac9Ac(a2-3)Gal(b1-4)GlcNAc
# In short: as §1
binder,measurement,setting,value
B1,glycan array binding signal (z-score),[1],1.59
same,glycan array binding signal (z-score),Fuc(a1-2)Gal(b1-4)Glc,1.59
same,glycan array binding signal (z-score),[2],-0.14
same,glycan array binding signal (z-score),[3],-0.205
same,glycan array binding signal (z-score),[4],-0.23
same,glycan array binding signal (z-score),[5],3.78
same,glycan array binding signal (z-score),[6],-0.024
same,glycan array binding signal (z-score),[7],-0.206
same,glycan array binding signal (z-score),[8],-0.162
same,glycan array binding signal (z-score),[9],-0.232
same,glycan array binding signal (z-score),[10],-0.153
same,glycan array binding signal (z-score),[11],-0.121
same,glycan array binding signal (z-score),[12],-0.189
same,glycan array binding signal (z-score),Gal3S(b1-3)GalNAc,-0.17
same,glycan array binding signal (z-score),Gal3S(b1-4)Glc6S,8.31
same,glycan array binding signal (z-score),Gal6S(b1-4)Glc,-0.082
same,glycan array binding signal (z-score),Glc(b1-6)Glc,-0.203
same,glycan array binding signal (z-score),[13],-0.027
same,glycan array binding signal (z-score),[14],-0.156
same,glycan array binding signal (z-score),[15],-0.139
same,glycan array binding signal (z-score),[16],6.07
same,glycan array binding signal (z-score),[17],3.11
same,glycan array binding signal (z-score),[18],-0.196
same,glycan array binding signal (z-score),Neu5Ac(a2-8)Neu5Ac,-0.148
same,glycan array binding signal (z-score),[19],-0.104
same,glycan array binding signal (z-score),[20],-0.149
same,glycan array binding signal (z-score),[21],-0.126

# From the supplement of paper PMC8728848
